Structures are written as SMILES. Peptide text beside a SMILES is read from it.

The source of these data is PubChem BioAssay.

This experiment in a line: stimulators of nuclear beta-catenin in C2C12, primary screen, imaging, WNT3A-conditioned medium, mouse C2C12, NPC library (AID 1117326). Further: reference of the scale not given here. The settings on record: stimulation, at 2 µM, stronger effect = higher value.
Consider `CCCC(C(=O)OCCN(CC)CC)(c1ccccc1)c1ccccc1`, for which the nuclear beta-catenin stimulation is 1.1%.
In the case of `O=C(Nc1ccc([N+](=O)[O-])cc1Cl)c1cc(Cl)ccc1O`, the nuclear beta-catenin stimulation was found to be 33.1%.
With `C=CC(N)CCC(=O)O` (stereo not drawn), the nuclear beta-catenin stimulation came out at 0.5%.
The same measure for `CC1(C)O[C@@H]2C[C@H]3[C@@H]4CCC5=CC(=O)CC[C@]5(C)[C@@]4(F)[C@@H](O)C[C@]3(C)[C@]2(C(=O)CCl)O1`: 0.3%; for `CNC1(C)C2CCC(C2)C1(C)C` (stereo not drawn): -2.6%.
The same measure for `NCCS`: 3.8%.
Regarding `OC[C@H]1O[C@@H](O[C@@H]2[C@@H](CO)O[C@](O)(CO)[C@H]2O)[C@H](O)[C@@H](O)[C@H]1O`, the nuclear beta-catenin stimulation turned out to be 1.6%.
For `Nc1c2c(nc3ccccc13)CCCC2O` (stereo not drawn), the nuclear beta-catenin stimulation is -0.9%.
For the compound `CSc1ccc2c(c1)C(N1CCN(C)CC1)Cc1ccccc1S2` (stereo not drawn), the nuclear beta-catenin stimulation stood at 1.4%.
With `Cc1ccc(C(=O)Nc2ccc(S(=O)(=O)O)c3cc(S(=O)(=O)O)cc(S(=O)(=O)O)c23)cc1NC(=O)c1cccc(NC(=O)Nc2cccc(C(=O)Nc3cc(C(=O)Nc4ccc(S(=O)(=O)O)c5cc(S(=O)(=O)O)cc(S(=O)(=O)O)c45)ccc3C)c2)c1`, the nuclear beta-catenin stimulation was -0.5%.
The same measure for `C[N+]1(CCCCC[N+]2(C)CCCC2)CCCC1`: 0.5%.
The same measure for `CCCCCN(CCCCC)C(=O)C(CCC(=O)O)NC(=O)c1ccc(Cl)c(Cl)c1` (stereo not drawn): -0.1%; for `NC(=O)NO`: 4%.
`CCOC(=O)C(C)(C)Oc1ccc(Cl)cc1`: the nuclear beta-catenin stimulation stood at 1.6%.
The same measure for `CC(=O)OC(C)C[N+](C)(C)C` (stereo not drawn): 3.2%; for `NNc1nncc2ccccc12`: -1.5%.
For the compound `CCOC(=O)NNc1nncc2ccccc12`, the nuclear beta-catenin stimulation stood at 5.1%.
For `COC(=O)[C@H](Cc1ccccc1)NC(=O)[C@@H](N)CC(=O)O` (H-Asp-Phe-OMe), the nuclear beta-catenin stimulation is 1.1%.
Regarding `COc1ccnc(CS(=O)c2nc3ccc(OC(F)F)cc3[nH]2)c1OC` (stereo not drawn), the nuclear beta-catenin stimulation was 1.1%.
Turning to `COC(=O)[C@@H]1[C@H]2C[C@H]3c4[nH]c5ccccc5c4CCN3C[C@@H]2CC[C@@H]1O`, the nuclear beta-catenin stimulation was 0.4%.
Turning to `CC(=O)Oc1ccccc1C(=O)O`, the nuclear beta-catenin stimulation was found to be 0.2%.
`Cn1cnc2c1c(=O)[nH]c(=O)n2C`: the nuclear beta-catenin stimulation is 1%.
With `O=C(COc1ccc(Cl)cc1)N1CCN(Cc2ccc3c(c2)OCO3)CC1`, the nuclear beta-catenin stimulation is -0.3%.
Regarding `C[n+]1cc2c3c(ccc2c2ccc4cc5c(cc4c21)OCO5)OCO3`, the nuclear beta-catenin stimulation stood at 1.3%.
As to `CN(C)[C@@H]1C(=O)C(C(N)=O)=C(O)[C@@]2(O)C(=O)C3=C(O)c4c(O)ccc(Cl)c4[C@@H](O)[C@H]3C[C@@H]12`, the nuclear beta-catenin stimulation was found to be 4.3%.
In the case of `Cc1cc(N)c2ccccc2[n+]1CCCCCCCCCC[n+]1c(C)cc(N)c2ccccc21`, the nuclear beta-catenin stimulation is -0.1%.
With `C=Cc1c(C)c2cc3[nH]c(cc4nc(cc5nc(cc1[nH]2)C(C)=C5CCC(=O)O)C(CCC(=O)O)=C4C)c(C)c3C=C`, the nuclear beta-catenin stimulation was found to be 0.1%.
In the case of `CCN(CC)C(C)CN1c2ccccc2Sc2ccccc21` (stereo not drawn) it was 0.5%; in that of `NCCCCCC(=O)O`, -1%; in that of `CCN(CC)CCNC(=O)c1ccc(NC(C)=O)cc1`, 1%.
`CCOC(=O)c1ccc(N)cc1`: the nuclear beta-catenin stimulation is 1.2%.
`CNC[C@H](O)c1cccc(O)c1`: the nuclear beta-catenin stimulation amounted to 1.7%.
`O=c1c(O)c(-c2ccc(O)c(O)c2)oc2cc(O)cc(O)c12`: the nuclear beta-catenin stimulation amounted to 1.7%.
For the compound `O=C(OCC(O)CO)c1ccccc1Nc1ccnc2cc(Cl)ccc12` (stereo not drawn), the nuclear beta-catenin stimulation is -0.3%.
Turning to `CC(=O)O[C@]1(C(C)=O)CC[C@H]2[C@@H]3C=C(Cl)C4=CC(=O)[C@@H]5C[C@@H]5[C@]4(C)[C@H]3CC[C@@]21C`, the nuclear beta-catenin stimulation was 1.7%.
Turning to `C[C@H]1O[C@@H](n2cc(F)c(=O)[nH]c2=O)[C@H](O)[C@@H]1O`, the nuclear beta-catenin stimulation was 0.4%.
In the case of `CC1(C)NC(=O)N(c2ccc([N+](=O)[O-])c(C(F)(F)F)c2)C1=O`, the nuclear beta-catenin stimulation is 2.1%.
With `C[N+](C)(C)CCCCCC[N+](C)(C)C`, the nuclear beta-catenin stimulation was -1.6%.
